Measured values taken from PubChem BioAssay AID504466 (National Center for Advancing Translational Sciences (NCATS), 2011).
The campaign covered roughly 330,000 compounds. About 4,200 (1.3%) were called active. About 6% were inconclusive and are not listed. Calls follow the shape of the dose curve; as a rule, active = well fitted activation curve with a large enough effect; inconclusive = small, poorly fitted or top-dose-only effect; inactive = no such curve, though single readings can be large or run the other way. What follows is part of a selection rich in actives, with near analogues and random picks from the rest.

Assay: qHTS screen for small molecules that induce genotoxicity in human embryonic kidney (HEK293T) cells expressing luciferase-tagged ELG1; also: nearly all actives have a fitted effect of over 60% in size; as to activity change, positive = activation: % of control where 0% means no effect
Settings: HEK293T ELG1-luciferase reporter, luminescence, 16 h; series mostly up to 46 µM; activity change, positive = activation: at the top concentration
Outline: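 Step 1: seed 2,000 HEK293T ELG1-luciferase cells per well. Step 2: add compound or DMSO, incubate 16 hr at 37 °C. Step 3: ONE-Glo, 30 min at room temperature, read luminescence.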
Potency is read from the fitted curve at half-maximal effect.

Row | SMILES | activity change, positive = activation | Potency
1 | Cc1ccc2c(c1)NC(=O)[C@@]1(C)[C@@H](c3ccccc3)[C@H]3COc4ccc(Cl)cc4[C@@H]3N1C2=O | -1.37% (inactive) | 
2 | CC[C@]1(C(=O)OC)[C@H]2C(=O)N(Cc3ccccc3)C(=O)[C@H]2[C@H]2CN=C(SCc3ccc(C#N)cc3)N21 | -3.52% (inactive) | 
3 | Cc1cc(N)n2nc(-c3ccc(C(C)(C)C)cc3)cc2n1 |  | 0.411 µM (active)
4 | Cc1cnc(C(=O)OCC(=O)N2CCc3ccccc32)cn1 | 1.68% (inactive) | 
5 | C/C(=N\O)C1(C)N(O)C(C)(C)C(c2ccc(Br)cc2)=[N+]1[O-] (stereo unspecified) | 0.163% (inactive) | 
6 | CCC(C)N(C)C1CCN(C(=S)Nc2ccc(OC)cc2)CC1 (stereo unspecified) | -2.36% (inactive) | 
7 | O=C(Oc1ccc(Br)cc1)c1cccnc1 | -2.16% (inactive) | 
8 | O=C(NC1CCCCC1)c1ccc(-c2ccc(Cl)cc2)o1 | 17.5% (inactive) | 
9 | COC(=O)[C@]1(CC(C)C)N[C@H](c2ccc(SC3CCCCC3)cc2)[C@@H]2C(=O)N(C)C(=O)[C@@H]21 | -8.21% (inactive) | 
10 | Cc1cc([N+](=O)[O-])ccc1NC(=O)C1CCCO1 (stereo unspecified) | -1.87% (inactive) | 
11 | COc1cc(OC)cc(C(=O)Nc2ccc(-c3nc4ccccc4o3)c(O)c2)c1 | -4.77% (inactive) | 
12 | O=C(CSCc1ccc(Cl)cc1)N1CCN(Cc2ccc3c(c2)OCO3)CC1 | -6.7% (inactive) | 
13 | CC1CCCC(NC(=O)c2cc(S(=O)(=O)N3CCCCC3)ccc2Cl)C1C (stereo unspecified) | -3.83% (inactive) | 
14 | O=C(COC(=O)c1ccco1)Nc1ccc(Cl)cn1 | 0.922% (inactive) | 
15 | COc1ccc(-c2nnc(SCc3cccnc3)o2)cc1 | 15.4% (inactive) | 
16 | COc1ccccc1OCC(=O)OCc1cc(-c2ccco2)on1 | -0.824% (inactive) | 
17 | COc1cc(C(=O)NC2CCN(C)CC2)ccc1Nc1ncc2c(n1)N(C1CCC(O)CC1)CCC(=O)N2C (stereo unspecified) | 11.5% (inactive) | 
18 | Cc1ccc(C(=O)NNC(=O)c2ccncc2)cc1S(=O)(=O)N1CCCCC1 | 1.41% (inactive) | 
19 | N#Cc1ccc(C2N=C(c3ccccc3)NO2)cc1 (stereo unspecified) |  | 5.17 µM (active)
20 | O=C(Nc1cccc(-c2nc3ccccc3[nH]2)c1)c1ccc(C(=O)Nc2cccc(-c3nc4ccccc4[nH]3)c2)cc1 | 8.18% (inactive) | 
21 | COc1ccc(S(=O)(=O)N(C)C)cc1NC(=O)CSc1ncccn1 | 2.94% (inactive) | 
22 | N#Cc1cc([N+](=O)[O-])ccc1NC(=O)COC(=O)c1cnccn1 | -4.95% (inactive) | 
23 | Cc1cc(NC(=O)COC(=O)/C=C/c2ccc(C)o2)no1 | -0.158% (inactive) | 
24 | CC[C@]1(C(=O)OC)[C@H]2C(=O)N(C)C(=O)[C@H]2[C@H]2CN(C)C(=NCc3ccccc3)N21 | 4.13% (inactive) | 

Row | SMILES | activity change, positive = activation | Potency
25 | CCC(CO)Oc1cc(NC(=O)c2ccc(Cl)cc2)c2ncn(C(C)C)c2c1 (stereo unspecified) | 5% (inactive) | 
26 | CN[C@H](C(=O)NC[C@H]1O[C@@H](n2cnc3c(N)ncnc32)[C@H](O)[C@@H]1O)[C@@H](C)OCc1ccccc1 | -1.8% (inactive) | 
27 | Cc1cccc(Nc2nc(-c3ccccc3)cs2)n1 |  | 2.91 µM (active)
28 | O=C(COC(=O)c1n[nH]c2ccccc12)NCc1ccccc1 | 7.07% (inactive) | 
29 | O=C(NCc1ccco1)c1sc2cccc(F)c2c1Cl |  | 18.4 µM (active)
30 | COc1cc(/C=C/C(=O)Nc2ccc(OC)c(S(=O)(=O)N3CCOCC3)c2)ccc1OCC#N | -5.08% (inactive) | 
31 | C#CCOCCOCCOCCNc1nc(N2CCN(C(=O)C([C@@H](C)O)n3cc([C@@H](N)CCCCN)nn3)CC2)nc(N2CCN(C(=O)[C@H](CCCCN)n3cc(CN)nn3)CC2)n1 (stereo partly specified) | -2.61% (inactive) | 
32 | CN1CCN(c2ccc(NC(=O)c3ccc4c(c3)[nH]c(=O)n4Cc3ccc(F)cc3)cc2)CC1 | -2.36% (inactive) | 
33 | Cc1cc(C(=O)NCCc2ccc(Cl)cc2)c(C)o1 |  | 18.3 µM (active)
34 | c1csc(-c2cn3c(n2)SCC3)c1 | 3.5% (inactive) | 
35 | Fc1ccc2nc(N3CCCCC3)sc2c1 |  | 7.31 µM (active)
36 | O=C(COc1ccc2oc3c(c2c1)CCCC3)Nc1ccccn1 |  | 16.4 µM (active)
37 | COc1cc(SC)ccc1C(=O)NNC(=O)C1COc2ccccc2O1 (stereo unspecified) | 0.869% (inactive) | 
38 | Cc1ncc(CC(=O)n2cc(C(=O)c3cc(Cl)ccc3O)cn2)s1 | -10.8% (inactive) | 
39 | COC(=O)CSc1nnc(-c2cccnc2)o1 | 1.66% (inactive) | 
40 | COc1ccc(C(=O)Nc2ccccc2C(=O)N/N=C/c2ccc(O)c(OC)c2)cc1 | -12.2% (inactive) | 
41 | COc1cccc(-c2ccc3c(c2)S(=O)(=O)c2cccc(C(=O)O)c2C3=O)c1OC | 2.09% (inactive) | 
42 | CCC(C(=O)OC)n1cnc2c(oc3ccccc32)c1=O (stereo unspecified) | 5.09% (inactive) | 
43 | CCc1c(C)nc2cc(-c3cccs3)[nH]n2c1=O |  | 20.6 µM (active)
44 | CNc1nc(Nc2ccc(C)c(Cl)c2)nc(N)c1[N+](=O)[O-] |  | 10.3 µM (active)
45 | O=C(CSc1ccc(-c2ccc(-n3cccn3)cc2)nn1)Nc1ccc([N+](=O)[O-])cc1 |  | 18.3 µM (active)
46 | COc1ccc(OC)c(-c2csc(-c3cccs3)n2)c1 | 3.44% (inactive) | 
47 | Cc1nn(-c2ccccc2)nc1C(=O)OCC(=O)N1CCCCC1C (stereo unspecified) | 0.888% (inactive) | 
48 | COc1cc2c(cc1OC)/C(=C/C(=O)c1ccc(NC(C)=O)cc1)NCC2 | 9.13% (inactive) | 

Row | SMILES | activity change, positive = activation | Potency
49 | COc1cc(C)ccc1OCC(=O)OCC(=O)c1ccc[nH]1 | 3.48% (inactive) | 
50 | COC(=O)c1ccc(OC(=O)c2cnccn2)cc1 | 0.398% (inactive) | 
51 | CN(CCO)c1ccc(/C=N/Nc2nncc3ccccc23)cc1 |  | 0.116 µM (active)
52 | CC(=O)c1c(OCC(=O)N(C)C2CCCCC2)ccc2c(C)cc(=O)oc12 | 3.2% (inactive) | 
53 | COc1ccc(C)cc1Nc1nc(C)nc2c1oc1ccccc12 | 0.558% (inactive) | 
54 | COc1ccc(/C=C(\C#N)C(=O)ONC2=NCCCCC2)cc1 | -2.29% (inactive) | 
55 | O=C(CC1SC(N2CCOCC2)=NC1=O)Nc1ccccc1F (stereo unspecified) | 3.27% (inactive) | 
56 | CC[C@]1(C(=O)OC)[C@H]2C(=O)N(Cc3ccccc3)C(=O)[C@H]2[C@H]2CN=C(SCc3ccc(Cl)cc3)N21 | -5.96% (inactive) | 
57 | Cn1c(SCC(=O)N2CCCC2)nnc1-c1cccs1 | 6.12% (inactive) | 
58 | COc1ccc(S(=O)(=O)N2CCN(c3cnccn3)CC2)cc1 | 1.44% (inactive) | 
59 | Cc1ccc(OCCCC(=O)NC(C)c2ccccc2)c(C)c1 (stereo unspecified) | 0.0144% (inactive) | 
60 | Cc1ccccc1Nc1nc(N)nc(CSc2ccccc2)n1 |  | 9.2 µM (active)
61 | O=C(Cn1cnc2c(OCc3ccccc3)ncnc21)NCCCn1ccnc1 | 0.984% (inactive) | 
62 | O=C(CCc1ccccc1)Nc1cccc(-c2nnc(-c3ccco3)o2)c1 | -6.33% (inactive) | 
63 | O=C(NCCC(=O)N1O[C@@H]2C=C[C@H]1C2)OCC1c2ccccc2-c2ccccc21 | 5.79% (inactive) | 
64 | Cc1ccc(CNC(=O)Cn2cnc3c(NCc4ccccc4)ncnc32)o1 | 0.754% (inactive) | 
65 | CN(C)c1ccc(-c2nnc(-c3cccnc3)o2)cc1 |  | 10.3 µM (active)
66 | CN(CC(=O)O)C(=O)c1ccccc1 | 2.86% (inactive) | 
67 | COc1ccc(CCNC(=O)COC(=O)Cc2ccccc2F)cc1 | 2.3% (inactive) | 
68 | COC(=O)[C@]1(Cc2ccccc2)N[C@H](CN(C)S(=O)(=O)c2ccc(F)cc2)[C@@H]2C(=O)N(Cc3ccccc3)C(=O)[C@@H]21 | -1.12% (inactive) | 
69 | Cc1ccc(C(=O)COc2cccc(NC(=O)c3ccco3)c2)cc1 | 3.01% (inactive) | 
70 | COc1ccc(S(=O)(=O)N2CCOCC2)cc1NC(=O)c1ccc(OCC(C)C)c(OC)c1 | -1.88% (inactive) | 
71 | CC(C)(C)OC(=O)C[C@@H]1C/C=C\C[C@@H](CC(=O)NCCO)C(=O)N[C@H](Cc2c[nH]c3ccccc23)COC1=O | 0.381% (inactive) | 
72 | COc1cc(/C=C/C(=O)OCC(=O)c2ccccc2)cc(OC)c1OC | 5.34% (inactive) | 

Row | SMILES | activity change, positive = activation | Potency
73 | O=C1[C@@H](c2ccccc2)[C@@H](c2ccccc2)N1c1cccnc1 | -0.676% (inactive) | 
74 | O=C(Nc1ccon1)c1sc2ccccc2c1Cl |  | 13 µM (active)
75 | COc1cccc(NC(=O)COC(=O)c2ccc3ccccc3n2)c1 | -0.83% (inactive) | 
76 | O=C(COC(=O)c1cccc(Br)c1)Nc1cccc2c1C(=O)c1ccccc1C2=O |  | 13 µM (active)
77 | Cc1ccc(C(=O)Nc2ccc3c(c2)OCCO3)cc1S(=O)(=O)N1CCOCC1 | 10.5% (inactive) | 
78 | C[C@H](CO)N1C[C@H](C)[C@@H](CN(C)S(=O)(=O)c2ccc(F)cc2)Oc2ccc(NC(=O)CCC(F)(F)F)cc2C1=O | -1.82% (inactive) | 
79 | O=C(/C=C/c1ccc2c(c1)OCO2)NCc1cn2cc(Cl)ccc2n1 | 1.4% (inactive) | 
80 | COc1ccc(Nc2nnc(C)c3ccccc23)cc1 | 16.7% (inactive) | 
81 | CC(C)CC1NC(=O)c2cc(Cl)ccc2-n2c1nc1ccccc1c2=O (stereo unspecified) | 0.392% (inactive) | 
82 | COc1ccc(Br)cc1C(=O)NC(=S)Nc1cc(-c2nc3ccccc3[nH]2)ccc1C | 0.519% (inactive) | 
83 | CC[C@]12c3[nH]c4ccc(Cl)cc4c3CCN1C(=O)[C@@H](CC(=O)NCCN1CCOCC1)C[C@@H]2C(=O)N1CCN(C(=O)C2CC2)CC1 | 5.63% (inactive) | 
84 | Cc1nc2cc(NC(=O)Nc3cccc(F)c3)ccc2n1C |  | 0.92 µM (active)
85 | CCN1C(=O)c2cccc3c(N)ccc1c23 |  | 20.6 µM (active)
86 | CCCCCCSc1ccc(-c2nc3ccc(Cl)cn3c2NCc2ccccc2)cc1 | -2.3% (inactive) | 
87 | CCCCCCOc1ccc(OC(=O)c2cccnc2)cc1 | 3.9% (inactive) | 
88 | Nc1ncnc2c1ncn2[C@@H]1O[C@H](CNCc2cccn2-c2nccs2)[C@@H](O)[C@H]1O | 4.38% (inactive) | 
89 | O=C(CSc1ccsc1[N+](=O)[O-])N1CCCCC1 | -3.05% (inactive) | 
90 | Cc1ccc(OCC(=O)Nc2ccc(-c3nc4ncccc4o3)cc2)cc1 | 5.43% (inactive) | 
91 | Oc1ccc(/C=N/Nc2nc(-c3ccccc3F)nc3ccccc23)c(O)c1 | -11.4% (inactive) | 
92 | CC(=O)C1(C)N(O)C(C)(C)C(c2cccs2)=[N+]1[O-] (stereo unspecified) |  | 0.082 µM (active)
93 | COc1cc(OC)cc(C(=O)NC(C(=O)N2CCC2)C(C)C)c1 (stereo unspecified) | -0.193% (inactive) | 
94 | CCN(CC)S(=O)(=O)c1ccc(N2CCCC2)c(NC(=O)c2ccc([N+](=O)[O-])o2)c1 | -2.57% (inactive) | 
95 | CCCc1cc(=O)[nH]c(SCC(=O)Nc2ccc(S(=O)(=O)N3CCCC3)cc2)n1 | -0.499% (inactive) | 
96 | COc1cc(/C=C/C(=O)OCC(=O)NCCCc2ccccc2)ccc1O | 5.01% (inactive) | 
